Unmarked numbers belong to inactive results.
What was measured:
Test in all cases: log2 ratio of Biotin-Ahx-Ub-VS probe labelling (fragment/DMSO); higher = less target engagement (more negative = stronger competition), active = hit call of the paper (q ≤ 0.05, log2 ratio ≤ -1)
Conditions in all cases: compound concentration: 200 uM; treatment time: 3 h
USP42 = biological target: T1, USP42 (UniProt Q9H9J4)
T1 sequence (whole entry): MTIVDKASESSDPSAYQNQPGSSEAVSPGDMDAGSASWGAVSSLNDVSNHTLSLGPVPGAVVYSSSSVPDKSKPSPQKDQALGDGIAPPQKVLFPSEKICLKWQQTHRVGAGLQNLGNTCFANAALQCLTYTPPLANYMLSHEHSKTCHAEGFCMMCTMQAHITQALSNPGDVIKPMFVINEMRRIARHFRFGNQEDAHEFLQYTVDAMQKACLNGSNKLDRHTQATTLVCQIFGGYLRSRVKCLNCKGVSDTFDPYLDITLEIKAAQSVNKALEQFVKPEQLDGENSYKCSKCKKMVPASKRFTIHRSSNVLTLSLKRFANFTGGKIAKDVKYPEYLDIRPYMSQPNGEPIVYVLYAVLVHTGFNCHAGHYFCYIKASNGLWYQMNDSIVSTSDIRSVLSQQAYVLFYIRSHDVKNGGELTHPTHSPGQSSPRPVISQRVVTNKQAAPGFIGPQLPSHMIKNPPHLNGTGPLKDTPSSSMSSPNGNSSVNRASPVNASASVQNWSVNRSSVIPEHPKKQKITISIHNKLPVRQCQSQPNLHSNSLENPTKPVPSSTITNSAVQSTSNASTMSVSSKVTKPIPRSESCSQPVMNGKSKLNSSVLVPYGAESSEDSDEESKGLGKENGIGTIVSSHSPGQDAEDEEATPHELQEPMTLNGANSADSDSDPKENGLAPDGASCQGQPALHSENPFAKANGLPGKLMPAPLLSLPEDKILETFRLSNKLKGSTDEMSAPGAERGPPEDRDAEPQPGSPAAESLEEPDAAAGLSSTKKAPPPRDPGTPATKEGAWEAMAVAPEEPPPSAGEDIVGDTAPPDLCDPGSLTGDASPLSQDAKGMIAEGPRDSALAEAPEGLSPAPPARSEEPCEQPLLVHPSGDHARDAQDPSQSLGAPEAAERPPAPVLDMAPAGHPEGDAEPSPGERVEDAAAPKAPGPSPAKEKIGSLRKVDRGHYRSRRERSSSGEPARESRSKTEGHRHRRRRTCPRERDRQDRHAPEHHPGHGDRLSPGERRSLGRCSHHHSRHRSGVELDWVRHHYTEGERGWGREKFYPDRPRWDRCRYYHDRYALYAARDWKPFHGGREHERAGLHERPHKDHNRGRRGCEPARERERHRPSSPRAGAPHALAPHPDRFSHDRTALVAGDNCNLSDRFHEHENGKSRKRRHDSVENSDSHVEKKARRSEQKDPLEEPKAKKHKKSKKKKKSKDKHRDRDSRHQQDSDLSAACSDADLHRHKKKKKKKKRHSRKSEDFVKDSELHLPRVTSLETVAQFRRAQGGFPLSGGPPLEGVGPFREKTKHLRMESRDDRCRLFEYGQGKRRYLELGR
In short: (§1)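 HEK293T lysate (495 µg per sample, in Tris/CHAPS/IGEPAL buffer with protease inhibitors) was exposed in triplicate for 3 h to fragment at 200 µM or to vehicle, then to Biotin-Ahx-Ub-VS at 0.5 µM final for 1 h. Labelled DUBs were enriched on NeutrAvidin, digested with LysC and trypsin, and analysed by diaPASEF LC-MS/MS. Spectronaut label-free quantities were normalised to the global median, and values are average log2 ratios of fragment over vehicle from an unpaired t-test. Only proteins with ≥2 unique peptides were used.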

USP46 = USP46 (UniProt P62068)
In short: as §1

USP47 = biological target: T2, USP47 (UniProt Q96K76)
T2 sequence (whole entry): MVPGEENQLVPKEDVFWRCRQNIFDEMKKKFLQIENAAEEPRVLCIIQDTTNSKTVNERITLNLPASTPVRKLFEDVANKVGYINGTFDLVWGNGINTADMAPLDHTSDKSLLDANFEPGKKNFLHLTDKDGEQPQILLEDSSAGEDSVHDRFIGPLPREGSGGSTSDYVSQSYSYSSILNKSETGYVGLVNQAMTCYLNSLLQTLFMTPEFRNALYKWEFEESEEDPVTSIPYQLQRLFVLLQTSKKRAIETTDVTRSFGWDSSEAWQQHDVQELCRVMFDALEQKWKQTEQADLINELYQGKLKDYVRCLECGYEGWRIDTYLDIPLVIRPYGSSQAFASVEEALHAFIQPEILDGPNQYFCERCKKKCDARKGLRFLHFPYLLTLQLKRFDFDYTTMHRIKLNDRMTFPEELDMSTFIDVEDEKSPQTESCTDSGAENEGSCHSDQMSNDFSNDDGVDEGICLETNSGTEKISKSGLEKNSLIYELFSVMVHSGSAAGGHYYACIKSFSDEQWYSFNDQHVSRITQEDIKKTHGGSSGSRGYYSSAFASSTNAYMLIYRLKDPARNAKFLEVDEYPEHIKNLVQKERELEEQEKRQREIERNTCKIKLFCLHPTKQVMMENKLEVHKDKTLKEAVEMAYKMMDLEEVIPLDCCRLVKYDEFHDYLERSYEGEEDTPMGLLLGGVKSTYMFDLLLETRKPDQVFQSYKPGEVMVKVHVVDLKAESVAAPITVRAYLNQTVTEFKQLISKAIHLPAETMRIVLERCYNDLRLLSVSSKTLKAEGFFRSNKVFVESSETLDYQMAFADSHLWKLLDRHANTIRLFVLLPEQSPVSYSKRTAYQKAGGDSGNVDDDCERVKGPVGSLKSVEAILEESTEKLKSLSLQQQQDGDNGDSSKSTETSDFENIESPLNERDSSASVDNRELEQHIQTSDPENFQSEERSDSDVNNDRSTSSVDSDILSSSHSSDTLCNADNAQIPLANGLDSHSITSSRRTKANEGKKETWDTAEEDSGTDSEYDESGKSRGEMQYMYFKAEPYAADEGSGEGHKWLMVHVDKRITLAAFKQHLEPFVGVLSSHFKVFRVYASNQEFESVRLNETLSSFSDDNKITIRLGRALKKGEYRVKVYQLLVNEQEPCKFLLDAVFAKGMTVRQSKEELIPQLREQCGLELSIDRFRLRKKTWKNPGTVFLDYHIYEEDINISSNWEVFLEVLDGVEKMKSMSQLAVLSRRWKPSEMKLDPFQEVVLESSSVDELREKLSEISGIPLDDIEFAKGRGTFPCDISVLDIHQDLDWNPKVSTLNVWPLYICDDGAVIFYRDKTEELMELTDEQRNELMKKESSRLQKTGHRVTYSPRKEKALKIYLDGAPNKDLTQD
In short: as §1

USP48 = biological target: T3, USP48 (UniProt Q86UV5)
T3 sequence (whole entry): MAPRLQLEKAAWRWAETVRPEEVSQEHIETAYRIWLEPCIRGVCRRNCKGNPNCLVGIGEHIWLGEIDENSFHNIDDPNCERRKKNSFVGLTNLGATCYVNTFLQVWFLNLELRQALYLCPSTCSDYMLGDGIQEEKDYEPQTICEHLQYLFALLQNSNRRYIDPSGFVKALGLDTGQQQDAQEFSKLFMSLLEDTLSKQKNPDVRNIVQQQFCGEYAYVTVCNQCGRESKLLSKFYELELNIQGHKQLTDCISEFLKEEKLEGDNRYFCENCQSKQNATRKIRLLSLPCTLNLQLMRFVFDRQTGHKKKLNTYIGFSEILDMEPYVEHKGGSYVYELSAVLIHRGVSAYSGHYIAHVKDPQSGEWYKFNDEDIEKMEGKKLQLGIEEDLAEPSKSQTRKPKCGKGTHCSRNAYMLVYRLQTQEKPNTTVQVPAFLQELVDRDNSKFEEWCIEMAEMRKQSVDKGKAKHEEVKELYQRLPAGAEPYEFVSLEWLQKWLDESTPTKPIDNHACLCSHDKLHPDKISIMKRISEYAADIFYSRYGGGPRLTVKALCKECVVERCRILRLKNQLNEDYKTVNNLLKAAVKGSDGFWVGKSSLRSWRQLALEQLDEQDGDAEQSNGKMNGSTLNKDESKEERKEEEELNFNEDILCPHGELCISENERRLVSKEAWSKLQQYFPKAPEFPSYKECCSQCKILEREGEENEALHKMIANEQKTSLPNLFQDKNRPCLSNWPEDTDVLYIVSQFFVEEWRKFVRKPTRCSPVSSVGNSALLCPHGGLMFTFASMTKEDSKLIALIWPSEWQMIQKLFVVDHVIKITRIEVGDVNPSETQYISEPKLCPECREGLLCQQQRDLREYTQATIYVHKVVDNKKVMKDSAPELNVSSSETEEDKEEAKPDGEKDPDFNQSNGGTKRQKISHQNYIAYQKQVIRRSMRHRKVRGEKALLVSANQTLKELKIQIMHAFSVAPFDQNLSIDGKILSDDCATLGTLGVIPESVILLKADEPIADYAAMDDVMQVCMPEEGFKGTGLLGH
In short: as §1

USP5 = biological target: T4, USP5 (UniProt P45974)
T4 sequence (whole entry): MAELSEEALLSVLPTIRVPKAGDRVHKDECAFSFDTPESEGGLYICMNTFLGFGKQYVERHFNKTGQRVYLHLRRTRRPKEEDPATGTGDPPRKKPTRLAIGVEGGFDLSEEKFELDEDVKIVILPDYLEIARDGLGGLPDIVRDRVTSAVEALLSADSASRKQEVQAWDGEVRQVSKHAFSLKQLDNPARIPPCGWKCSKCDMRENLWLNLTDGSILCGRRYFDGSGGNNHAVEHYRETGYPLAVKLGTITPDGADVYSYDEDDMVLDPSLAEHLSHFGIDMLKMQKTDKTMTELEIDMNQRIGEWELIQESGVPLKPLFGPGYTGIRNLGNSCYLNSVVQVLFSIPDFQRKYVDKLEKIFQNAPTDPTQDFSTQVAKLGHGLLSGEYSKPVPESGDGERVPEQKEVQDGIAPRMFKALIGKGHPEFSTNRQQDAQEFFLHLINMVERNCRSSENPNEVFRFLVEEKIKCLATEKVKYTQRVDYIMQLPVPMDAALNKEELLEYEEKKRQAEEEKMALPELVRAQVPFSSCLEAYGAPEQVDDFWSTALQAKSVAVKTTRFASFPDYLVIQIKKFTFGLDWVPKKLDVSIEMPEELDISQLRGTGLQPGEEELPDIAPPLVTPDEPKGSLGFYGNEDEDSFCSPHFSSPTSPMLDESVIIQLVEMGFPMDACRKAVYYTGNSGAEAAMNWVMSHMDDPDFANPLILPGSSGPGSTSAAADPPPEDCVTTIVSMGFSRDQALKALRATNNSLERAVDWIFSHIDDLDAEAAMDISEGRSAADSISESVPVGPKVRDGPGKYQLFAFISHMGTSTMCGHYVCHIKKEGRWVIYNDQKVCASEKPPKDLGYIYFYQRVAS
In short: as §1

USP54 = USP54 (UniProt Q70EL1)
In short: as §1

USP7 = USP7 (UniProt Q93009)
In short: as §1

USP8 = biological target: T5, USP8 (UniProt P40818)
T5 sequence (whole entry): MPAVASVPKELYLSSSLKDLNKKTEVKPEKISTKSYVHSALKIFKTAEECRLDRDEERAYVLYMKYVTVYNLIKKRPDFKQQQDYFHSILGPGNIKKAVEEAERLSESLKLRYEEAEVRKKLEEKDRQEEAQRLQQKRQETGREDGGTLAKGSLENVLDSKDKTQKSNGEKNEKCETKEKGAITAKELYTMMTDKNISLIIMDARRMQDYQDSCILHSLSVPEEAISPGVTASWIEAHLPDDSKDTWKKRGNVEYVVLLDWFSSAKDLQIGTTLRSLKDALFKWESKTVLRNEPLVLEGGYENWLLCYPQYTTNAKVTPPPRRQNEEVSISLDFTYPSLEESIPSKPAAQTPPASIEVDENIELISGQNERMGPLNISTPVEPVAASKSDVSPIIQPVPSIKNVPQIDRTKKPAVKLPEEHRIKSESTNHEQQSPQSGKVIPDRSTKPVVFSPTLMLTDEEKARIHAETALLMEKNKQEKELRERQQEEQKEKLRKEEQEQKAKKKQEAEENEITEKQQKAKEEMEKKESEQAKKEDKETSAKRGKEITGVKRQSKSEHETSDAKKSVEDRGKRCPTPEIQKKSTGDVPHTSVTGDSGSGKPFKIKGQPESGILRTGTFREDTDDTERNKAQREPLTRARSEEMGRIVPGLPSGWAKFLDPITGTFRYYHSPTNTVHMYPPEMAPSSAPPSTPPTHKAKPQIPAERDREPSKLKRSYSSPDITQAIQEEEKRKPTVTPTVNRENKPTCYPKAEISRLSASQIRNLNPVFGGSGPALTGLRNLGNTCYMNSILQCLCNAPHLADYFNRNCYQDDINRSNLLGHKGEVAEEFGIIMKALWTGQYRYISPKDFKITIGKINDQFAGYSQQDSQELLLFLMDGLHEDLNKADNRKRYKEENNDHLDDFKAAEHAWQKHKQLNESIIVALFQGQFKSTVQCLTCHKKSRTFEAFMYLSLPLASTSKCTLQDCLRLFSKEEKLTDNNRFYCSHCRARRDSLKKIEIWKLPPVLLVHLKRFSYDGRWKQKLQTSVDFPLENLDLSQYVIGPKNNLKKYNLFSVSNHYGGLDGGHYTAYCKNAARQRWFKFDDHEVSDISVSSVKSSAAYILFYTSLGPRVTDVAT
In short: as §1

Chain of USP46 (P62068 whole entry): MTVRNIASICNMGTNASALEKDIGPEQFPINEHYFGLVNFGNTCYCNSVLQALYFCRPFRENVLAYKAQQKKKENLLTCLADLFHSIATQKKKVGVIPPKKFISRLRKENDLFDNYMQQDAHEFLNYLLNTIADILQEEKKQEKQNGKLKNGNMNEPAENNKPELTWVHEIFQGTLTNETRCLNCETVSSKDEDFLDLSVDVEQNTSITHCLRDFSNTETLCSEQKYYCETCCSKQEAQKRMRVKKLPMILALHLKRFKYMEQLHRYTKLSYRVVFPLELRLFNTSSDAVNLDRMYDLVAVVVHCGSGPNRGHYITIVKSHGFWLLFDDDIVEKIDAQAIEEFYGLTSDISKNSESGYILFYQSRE
Chain of USP7 (Q93009 whole entry, looked up): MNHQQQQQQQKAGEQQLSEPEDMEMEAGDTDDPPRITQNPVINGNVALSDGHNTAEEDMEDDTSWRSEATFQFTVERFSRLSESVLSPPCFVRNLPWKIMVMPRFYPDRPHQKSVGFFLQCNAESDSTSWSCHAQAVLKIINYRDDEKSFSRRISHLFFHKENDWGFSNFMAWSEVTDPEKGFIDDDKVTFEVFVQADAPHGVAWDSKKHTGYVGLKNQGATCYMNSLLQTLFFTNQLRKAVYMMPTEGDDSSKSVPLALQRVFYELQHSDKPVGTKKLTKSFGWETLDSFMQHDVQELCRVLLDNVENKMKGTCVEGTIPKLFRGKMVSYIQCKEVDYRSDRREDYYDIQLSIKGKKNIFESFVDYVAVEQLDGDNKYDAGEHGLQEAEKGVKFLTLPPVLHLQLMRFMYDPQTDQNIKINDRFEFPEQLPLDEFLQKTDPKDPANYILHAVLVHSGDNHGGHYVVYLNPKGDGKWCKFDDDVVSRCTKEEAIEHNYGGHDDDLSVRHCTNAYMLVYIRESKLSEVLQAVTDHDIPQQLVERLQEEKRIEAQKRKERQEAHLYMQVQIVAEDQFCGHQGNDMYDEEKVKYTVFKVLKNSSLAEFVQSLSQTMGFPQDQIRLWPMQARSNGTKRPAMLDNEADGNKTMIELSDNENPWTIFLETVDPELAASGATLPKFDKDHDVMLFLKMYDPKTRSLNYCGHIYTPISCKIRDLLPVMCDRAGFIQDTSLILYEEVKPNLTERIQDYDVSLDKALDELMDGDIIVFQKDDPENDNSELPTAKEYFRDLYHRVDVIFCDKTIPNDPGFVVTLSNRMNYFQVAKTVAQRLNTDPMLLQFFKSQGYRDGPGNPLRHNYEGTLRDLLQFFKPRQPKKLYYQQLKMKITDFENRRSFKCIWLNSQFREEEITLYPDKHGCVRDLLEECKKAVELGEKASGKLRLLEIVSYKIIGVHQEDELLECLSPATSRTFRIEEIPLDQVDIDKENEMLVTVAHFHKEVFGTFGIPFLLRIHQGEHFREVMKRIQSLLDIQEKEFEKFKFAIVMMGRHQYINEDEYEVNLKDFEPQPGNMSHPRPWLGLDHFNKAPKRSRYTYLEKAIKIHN
Chain of USP54 (Q70EL1 whole entry): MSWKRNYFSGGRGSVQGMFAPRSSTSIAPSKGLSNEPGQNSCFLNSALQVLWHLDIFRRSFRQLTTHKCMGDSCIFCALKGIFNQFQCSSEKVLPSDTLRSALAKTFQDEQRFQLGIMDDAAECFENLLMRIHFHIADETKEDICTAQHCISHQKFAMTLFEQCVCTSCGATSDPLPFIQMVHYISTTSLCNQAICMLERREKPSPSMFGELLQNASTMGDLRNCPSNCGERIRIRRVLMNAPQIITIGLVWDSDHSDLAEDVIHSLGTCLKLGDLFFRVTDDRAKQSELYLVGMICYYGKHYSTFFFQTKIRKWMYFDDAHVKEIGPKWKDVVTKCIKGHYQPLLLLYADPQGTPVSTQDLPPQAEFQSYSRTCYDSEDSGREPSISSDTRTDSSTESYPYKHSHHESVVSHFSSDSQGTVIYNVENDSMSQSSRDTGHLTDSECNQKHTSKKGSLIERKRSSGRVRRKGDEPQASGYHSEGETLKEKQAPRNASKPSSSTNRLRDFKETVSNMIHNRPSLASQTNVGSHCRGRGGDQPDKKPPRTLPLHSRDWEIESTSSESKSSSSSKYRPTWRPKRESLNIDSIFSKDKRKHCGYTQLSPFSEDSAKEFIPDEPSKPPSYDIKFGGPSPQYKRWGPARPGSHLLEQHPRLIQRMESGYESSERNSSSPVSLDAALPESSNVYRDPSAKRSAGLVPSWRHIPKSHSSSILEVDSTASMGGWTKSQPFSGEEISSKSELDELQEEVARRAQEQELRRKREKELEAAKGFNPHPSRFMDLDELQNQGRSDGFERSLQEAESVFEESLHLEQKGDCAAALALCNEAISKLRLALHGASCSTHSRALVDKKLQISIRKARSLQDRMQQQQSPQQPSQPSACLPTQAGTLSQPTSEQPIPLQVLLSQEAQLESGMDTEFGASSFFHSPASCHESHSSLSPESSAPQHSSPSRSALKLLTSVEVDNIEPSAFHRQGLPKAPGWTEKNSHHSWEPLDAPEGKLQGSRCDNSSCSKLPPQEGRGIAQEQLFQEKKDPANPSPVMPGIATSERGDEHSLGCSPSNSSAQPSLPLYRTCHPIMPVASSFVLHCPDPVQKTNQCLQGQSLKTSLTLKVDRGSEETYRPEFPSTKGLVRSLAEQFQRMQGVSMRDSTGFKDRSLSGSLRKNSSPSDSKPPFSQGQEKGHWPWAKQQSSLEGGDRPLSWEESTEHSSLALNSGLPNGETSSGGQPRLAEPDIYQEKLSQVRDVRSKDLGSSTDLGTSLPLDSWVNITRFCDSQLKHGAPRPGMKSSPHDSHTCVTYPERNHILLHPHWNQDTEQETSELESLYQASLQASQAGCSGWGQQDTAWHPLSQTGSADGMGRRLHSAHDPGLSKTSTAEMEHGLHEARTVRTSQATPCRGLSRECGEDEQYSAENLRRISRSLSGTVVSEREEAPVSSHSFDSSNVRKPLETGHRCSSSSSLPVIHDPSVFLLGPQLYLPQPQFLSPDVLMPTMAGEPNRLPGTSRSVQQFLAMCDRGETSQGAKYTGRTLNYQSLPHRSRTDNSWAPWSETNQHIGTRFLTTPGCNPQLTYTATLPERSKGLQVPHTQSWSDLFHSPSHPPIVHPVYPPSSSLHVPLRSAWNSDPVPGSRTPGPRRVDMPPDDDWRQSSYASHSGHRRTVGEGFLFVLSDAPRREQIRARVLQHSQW

SMILES: O=C(CCl)Nc1cc2c(cc1Cl)OCCO2
- log2 ratio of Biotin-Ahx-Ub-VS probe labelling (USP42): 0.233
- log2 ratio of Biotin-Ahx-Ub-VS probe labelling (USP46): 0.0711
- log2 ratio of Biotin-Ahx-Ub-VS probe labelling (USP47): -0.426
- log2 ratio of Biotin-Ahx-Ub-VS probe labelling (USP48): -1.05 (active)
- log2 ratio of Biotin-Ahx-Ub-VS probe labelling (USP5): 0.0658
- log2 ratio of Biotin-Ahx-Ub-VS probe labelling (USP54): 0.291
- log2 ratio of Biotin-Ahx-Ub-VS probe labelling (USP7): -0.216
- log2 ratio of Biotin-Ahx-Ub-VS probe labelling (USP8): -0.226

From the supplement of paper PMC11732987, “Enantioselective OTUD7B fragment discovery through chemoproteomics screening and high-throughput optimisation” (Communications Chemistry, 2025)
